Hit rate of the full screen: of about 5,500 compounds, about 2,000 (36%) were called active. Another 18% or so got no clear call; they are omitted. No stated cut-off is given here; in the data, active means normalized growth mostly below about 0.91 (no sharp cut-off); inconclusive means no clear call, values can overlap the other calls; inactive means mostly above about 0.92. The list shows a part of the results.
Assay: chemical genetic growth profiling, strain panel (AID 1159580);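 further: tested at 20 µM; growth read once vehicle control cultures reached saturation at 30 °C; 1 = growth at the plate median or of vehicle wells; lower values mean less growth of the strain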
Conditions: growth OD

Measured: normalized growth

CC1(C)S[C@@H]2[C@H](NC(=O)Cc3ccccc3)C(=O)N2[C@H]1C(=O)O
inactive: S. cerevisiae deletion strains, locus YJR066W, strain TOR1, hits give low values 0.941 | S. cerevisiae deletion strains, locus YKL009W, strain mrt4, hits give low values 1 | S. cerevisiae deletion strains, locus YKL068W, hits give low values 1 | S. cerevisiae deletion strains, locus YKL085W, strain MDH1 (second series), hits give low values 1 | S. cerevisiae deletion strains, locus YKL085W, strain MDH1, hits give low values 1 | S. cerevisiae deletion strains, locus YKL160W, strain elf1, hits give low values 1.01 | S. cerevisiae deletion strains, locus YKL190W, strain CNB1, hits give low values 1.01 | S. cerevisiae deletion strains, locus YKR001C, strain vps1, hits give low values 1.01 | S. cerevisiae deletion strains, locus YKR026C, strain gcn3, hits give low values 1.03 | S. cerevisiae deletion strains, locus YKR091W, strain srl3, hits give low values 1.01 | S. cerevisiae deletion strains, locus YLL001W, strain dnm1, hits give low values 1.03 | S. cerevisiae deletion strains, locus YLL026W, hits give low values 1.02 | S. cerevisiae deletion strains, locus YLL041C, strain sdh2, hits give low values 1.01 | S. cerevisiae deletion strains, locus YLR027C, strain aat2, hits give low values 1.03 | S. cerevisiae deletion strains, locus YLR039C, strain RIC1, hits give low values 1.04 | S. cerevisiae deletion strains, locus YLR058C, strain SHM2, hits give low values 1 | S. cerevisiae deletion strains, locus YLR102C, strain apc9, hits give low values 1.02 | S. cerevisiae deletion strains, locus YLR113W, strain HOG1, hits give low values 0.986 | S. cerevisiae deletion strains, locus YLR221C, strain rsa3, hits give low values 1.03 | S. cerevisiae deletion strains, locus YLR258W, strain gsy2, hits give low values 1.03 | S. cerevisiae deletion strains, locus YLR262C, strain YPT6 (second series), hits give low values 1 | S. cerevisiae deletion strains, locus YLR262C, strain YPT6, hits give low values 1.02 | S. cerevisiae deletion strains, locus YLR268W, strain sec22, hits give low values 1.02 | S. cerevisiae deletion strains, locus YLR320W, strain mms22, hits give low values 1.04 | S. cerevisiae deletion strains, locus YLR330W, strain CHS5, hits give low values 1 | S. cerevisiae deletion strains, locus YLR342W, strain FKS1 (second series), hits give low values 1.01 | S. cerevisiae deletion strains, locus YLR342W, strain FKS1, hits give low values 1.03 | S. cerevisiae deletion strains, locus YLR357W, strain rsc2, hits give low values 1.03 | S. cerevisiae deletion strains, locus YLR370C, strain arc18, hits give low values 1.03 | S. cerevisiae deletion strains, locus YLR371W, strain rom2, hits give low values 1.02 | S. cerevisiae deletion strains, locus YLR384C, strain iki3, hits give low values 1.03 | S. cerevisiae deletion strains, locus YLR418C, strain cdc73, hits give low values 1.03 | S. cerevisiae deletion strains, locus YML016C, strain PPZ1, hits give low values 1.01 | S. cerevisiae deletion strains, locus YML032C, strain rad52, hits give low values 1.02 | S. cerevisiae deletion strains, locus YML120C, strain ndi1, hits give low values 1.04 | S. cerevisiae deletion strains, locus YML124C, strain tub3, hits give low values 1.02 | S. cerevisiae deletion strains, locus YMR058W, strain fet3, hits give low values 1.01 | S. cerevisiae deletion strains, locus YMR078C, strain ctf18, hits give low values 1.03 | S. cerevisiae deletion strains, locus YMR125W, strain sto1, hits give low values 1.06 | S. cerevisiae deletion strains, locus YMR129W, hits give low values 1.03 | S. cerevisiae deletion strains, locus YMR205C, strain PFK2, hits give low values 1.03 | S. cerevisiae deletion strains, locus YMR223W, strain ubp8, hits give low values 1.02 | S. cerevisiae deletion strains, locus YMR231W, strain pep5, hits give low values 1.03 | S. cerevisiae deletion strains, locus YMR263W, strain SAP30, hits give low values 1 | S. cerevisiae deletion strains, locus YMR307W, strain GAS1, hits give low values 1.01 | S. cerevisiae deletion strains, locus YNL067W, strain RPL9B, hits give low values 1 | S. cerevisiae deletion strains, locus YNL071W, strain lat1, hits give low values 1.02 | S. cerevisiae deletion strains, locus YNL128W, strain TEP1, hits give low values 1.01 | S. cerevisiae deletion strains, locus YNL183C, strain NPR1, hits give low values 0.944 | S. cerevisiae deletion strains, locus YNL209W, strain ssb2, hits give low values 1.02 | S. cerevisiae deletion strains, locus YNL233W, strain BNI4, hits give low values 0.999 | S. cerevisiae deletion strains, locus YNL248C, strain rpa49, hits give low values 1.03 | S. cerevisiae deletion strains, locus YNL250W, strain rad50, hits give low values 1.02 | S. cerevisiae deletion strains, locus YNL271C, strain bni1, hits give low values 1.02 | S. cerevisiae deletion strains, locus YNL298W, strain CLA4, hits give low values 1.01 | S. cerevisiae deletion strains, locus YNL307C, strain MCK1, hits give low values 1.03 | S. cerevisiae deletion strains, locus YNL322C, strain KRE1 (second series), hits give low values 1.04 | S. cerevisiae deletion strains, locus YNR049C, strain mso1, hits give low values 1.01 | S. cerevisiae deletion strains, locus YNR052C, strain pop2, hits give low values 1.02 | S. cerevisiae deletion strains, locus YOL006C, strain TOP1, hits give low values 1.02 | S. cerevisiae deletion strains, locus YOL012C, strain htz1 1.12 | S. cerevisiae deletion strains, locus YOL147C, strain pex11, hits give low values 1.02 | S. cerevisiae deletion strains, locus YOR001W, strain rrp6, hits give low values 1.04 | S. cerevisiae deletion strains, locus YOR061W, strain CKA2, hits give low values 1.01 | S. cerevisiae deletion strains, locus YOR069W, strain VPS5, hits give low values 0.998 | S. cerevisiae deletion strains, locus YOR070C, strain gyp1, hits give low values 1.03 | S. cerevisiae deletion strains, locus YOR080W, strain dia2, hits give low values 1.02 | S. cerevisiae deletion strains, locus YOR083W, strain WHI5, hits give low values 0.987 | S. cerevisiae deletion strains, locus YOR106W, strain vam3, hits give low values 1.03 | S. cerevisiae deletion strains, locus YOR136W, strain idh2, hits give low values 1.02 | S. cerevisiae deletion strains, locus YOR144C, strain elg1, hits give low values 1.02 | S. cerevisiae deletion strains, locus YOR184W, strain ser1, hits give low values 1.06 | S. cerevisiae deletion strains, locus YOR231W, strain MKK1, hits give low values 0.994 | S. cerevisiae deletion strains, locus YOR265W, strain rbl2, hits give low values 1.01 | S. cerevisiae deletion strains, locus YOR270C, strain vph1, hits give low values 1.13 | S. cerevisiae deletion strains, locus YOR290C, strain snf2, hits give low values 1.03 | S. cerevisiae deletion strains, locus YOR316C, strain cot1, hits give low values 1.02 | S. cerevisiae deletion strains, locus YPL051W, strain arl3, hits give low values 1.03 | S. cerevisiae deletion strains, locus YPL055C, strain LGE1, hits give low values 1.01 | S. cerevisiae deletion strains, locus YPL078C, strain atp4, hits give low values 1.03 | S. cerevisiae deletion strains, locus YPL106C, strain sse1, hits give low values 1.02 | S. cerevisiae deletion strains, locus YPL240C, strain hsp82, hits give low values 1.02 | S. cerevisiae deletion strains, locus YPL256C, strain CLN2, hits give low values 0.966 | S. cerevisiae deletion strains, locus YPR119W, strain clb2, hits give low values 1.03 | S. cerevisiae deletion strains, locus YPR141C, strain kar3, hits give low values 1.01 | S. cerevisiae deletion strains, locus YPR163C, strain tif3, hits give low values 1.03 | S. cerevisiae deletion strains, locus YPR167C, strain met16, hits give low values 1.02 | S. cerevisiae deletion strains, strain wtn01, hits give low values 1.01 | S. cerevisiae strains, strain wild type, hits give low values 1

Reference: PubChem BioAssay AID1159580 (chemical genetic matrix, 2015)
